High-throughput results deposited in PubChem BioAssay by National Center for Advancing Translational Sciences (NCATS).
hNpr1 antagonist = human Npr1 receptor antagonism | P16066 | HEK293 hNpr1 GloSensor cGMP, ANP-stimulated luminescence | Potency, µM (highest dose often 46.3 µM), actives largely listed as inhibitors | 76,000 tested, 1.6% active | AID 1347048; calls by dose curve; also: nearly all actives have a fitted effect of over 60% in size
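Compound pre-incubated 30 min at room temperature on GloSensor-loaded HEK293 cells stably carrying hNpr1 and the pGS-40F cGMP biosensor. Stimulation uses hNppA at 0.1 nM final; luminescence is taken at baseline and 20 min post-agonist.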
3T3 cytotox = NIH 3T3 cell cytotoxicity | Potency, µM (doses to about 96.7 µM), actives largely listed as inhibitors | AID 1345082 | 94,000 tested, 4.3% active | NIH 3T3 viability, CellTiter-Glo ATP luminescence, 48-72 h; also: nearly all actives have a fitted effect of over 55% in size
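Viability of NIH 3T3 cells after 48 or 72 hr compound treatment at 37 °C was assessed by CellTiter-Glo, with luminescence imaged following a 10 min room-temperature step.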
Luciferase inh = blocks purified firefly luciferase enzyme activity. 76,000 tested, 2.5% active. Potency, µM (doses to about 115 µM), most hits filed as inhibitors. purified P. pyralis luciferase, luminescence, biochemical. AID 1347043; also: nearly all actives have a fitted effect of over 65% in size
Target sequence (P08659 whole entry, looked up): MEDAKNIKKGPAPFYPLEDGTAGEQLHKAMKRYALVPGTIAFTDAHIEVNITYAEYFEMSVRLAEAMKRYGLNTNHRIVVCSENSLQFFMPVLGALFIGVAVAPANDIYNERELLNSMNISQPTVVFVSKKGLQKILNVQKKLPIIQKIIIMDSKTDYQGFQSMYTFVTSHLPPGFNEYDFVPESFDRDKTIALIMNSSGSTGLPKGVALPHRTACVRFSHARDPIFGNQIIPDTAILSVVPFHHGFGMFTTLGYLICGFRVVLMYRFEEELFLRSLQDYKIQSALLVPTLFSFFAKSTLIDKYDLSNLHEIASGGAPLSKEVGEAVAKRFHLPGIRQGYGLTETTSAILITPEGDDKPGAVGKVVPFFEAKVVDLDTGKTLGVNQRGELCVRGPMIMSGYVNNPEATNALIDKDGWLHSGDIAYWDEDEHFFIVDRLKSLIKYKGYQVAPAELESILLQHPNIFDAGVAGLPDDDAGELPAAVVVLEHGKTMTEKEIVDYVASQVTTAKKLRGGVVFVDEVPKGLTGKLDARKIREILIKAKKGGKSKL
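Luminescence read by CCD imager after adding enzyme (10nM final) to wells holding compound, titrated in qHTS. Substrates 10uM each D-luciferin and ATP; buffer 50mM Tris acetate pH 7.5, 10mM Mg acetate, Tween-20, BSA.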
HEK cytotox = HEK 293 cell cytotoxicity; HEK 293 viability, ATP luminescence (CellTiter-Glo), 48-72 h; Potency, µM (top dose mostly 115 µM), most hits filed as inhibitors; 94,000 tested, 6.6% active; AID 1345083; also: nearly all actives have a fitted effect of over 60% in size
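Luminescence from cellular ATP, measured with CellTiter-Glo, indicates HEK 293 viability. Cells plated at 250 cells/well are treated with compound for 48 or 72 hr at 37 degree Celsius before reagent addition.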
A number is an active result; . = inactive; ? = inconclusive; / = no result given; ! = not confirmed by another sample. Sampled rows, rich in hits. Any-hit rate of the full collection: about 11%. Unless noted, calls follow the shape of the dose curve; as a rule, active = well fitted curve in the direction sought with a large enough effect; inconclusive = small, poorly fitted or top-dose-only effect, or another doubt; inactive = no such curve, though single readings can be large; an effect the other way counts as inactive or inconclusive.

SMILES	hNpr1 antagonist	3T3 cytotox	Luciferase inh	HEK cytotox
COc1ccc(C(=O)N2CCCC(c3nc(-c4cccnc4)no3)CCNC(=O)CC2)c(OC)n1 (stereo unspecified)	.	.	.	.
Cn1ccc2c(C(=O)NCc3cccnc3)nc(-c3ccccc3)cc21	?	?	.	?
COc1ccc(-c2ccnc3nc(Cc4ccc(F)cc4)nn23)cc1OC	.	?	.	?
O=C(C1CCCC1)N1CC2(CCCN(Cc3ccc(Cl)cc3)C2)Cc2ccccc21 (stereo unspecified)	/	?	/	40µM
Cc1noc(-c2ccc(N3CCN(C/C=C/c4ccccc4)CC3)nc2)n1	.	?	.	?
COc1ccc2[nH]c(C(=O)N3CCC4(CC3)CC(O)CCO4)cc2c1 (stereo unspecified)	.	.	.	.
COc1ccccc1-c1cccc(CN2CCC(NC(=O)Nc3ccccc3F)CC2)c1	/	17.8µM	/	25.1µM
COc1ccc(-c2ccc3nc(-c4ccccc4)oc3c2)c(OC)c1OC	.	?	.	45µM
CN1Cc2nc(-c3cnn(C)c3)ccc2OCC1=O	.	?	.	.
O=C(c1ccc2c(c1)ncn2CCO)N1CCCC(CCc2ccccc2F)C1 (stereo unspecified)	.	?	.	?
O[C@@H]1C[C@@H](c2nc(-c3ccc4c(c3)OCO4)no2)N(Cc2ccncc2)C1	?	?	?	89µM
COc1ccc(-c2ccc(C(=O)NCc3cccnc3)cc2)nn1	/	8.9µM	/	.
O=C(Cc1ccc(F)cc1)N1CCN(c2nccc(Nc3ccccc3Cl)n2)CC1	/	28.2µM	/	39.8µM
Cn1cc(C(=O)NCC2CN(Cc3cccc(OC(F)(F)F)c3)CC23CN(c2ccccc2)C3)cn1 (stereo unspecified)	?	?	.	?
CCn1cc(-c2ccc(OC)cc2)cc1C(=O)N1CCCCCC1	.	.	.	?
O=C(NC1CCCc2c1[nH]c1ccccc21)c1ccccc1 (stereo unspecified)	.	?	.	?
O=C(O)c1ccc(-c2cccc(C(F)(F)F)c2)cc1	/	.	/	.
COc1ccc(-c2cnc3[nH]cc(CC(N)=O)c3c2)cc1OC	.	10µM	.	?
O=C(NC1CCN(c2cc(-c3ccccc3)[nH]n2)CC1)c1ccc(Cl)cc1	.	20µM	.	?
O=C(NCCCc1ccccc1)C1CCN(c2nc3ncccc3o2)CC1	/	.	/	.
COc1cccc(N2CCN(c3nc(C(=O)NCc4ccco4)cs3)CC2)c1	.	?	.	45µM
CC1=C[C@@H](CNS(C)(=O)=O)[C@H](C(C)C)C[C@H]1Cc1nnc(-c2ccccc2F)o1	.	?	.	?
COc1ccc(CN(C(=O)c2ccco2)c2ccc(CC(=O)NCc3ccccc3)cc2)cc1	.	35.5µM	.	?
CCC(c1cccnc1)N(C)C(=O)c1cc(COc2ccccc2)[nH]n1 (stereo unspecified)	.	.	.	79.4µM
COc1ccc(-c2cc(N3CCN(C(=O)c4ccccc4C)CC3)n[nH]2)cc1	.	?	.	?
SMILES	hNpr1 antagonist	3T3 cytotox	Luciferase inh	HEK cytotox
C=CCOc1c(OC)ccc2c1CN(Cc1ccccc1)C(=O)CCN2CC(C)O (stereo unspecified)	/	?	/	.
O=C(c1ccc2c(c1)OCO2)N1CCN(c2cc(-c3ccc(F)cc3)[nH]n2)CC1	?	14µM	.	?
Cc1nn(-c2ccc(C(F)(F)F)cc2)c(C)c1[C@@H]1C=C[C@@H](NC(=O)Nc2ccccc2)C1	?	31.6µM	12.6µM	50.1µM
COc1cccc([S+](=O)([O-])N2CCCC3(C2)C(=NC2CCCC2)NC(=O)N3c2cc(F)cc(F)c2)c1 (stereo unspecified)	.	?	.	?
COc1ccc(Nc2ccnc(N3CCN(C(=O)Cc4cccc(Cl)c4)CC3)n2)cc1	/	28µM	/	?
CCn1ncc(CN2CC[C@H]3C(=O)NCCCCCCN(Cc4ccncc4)[C@@H]3C2)c1C	.	.	.	.
Fc1ccccc1CN1CCNc2cnc(Oc3ccccc3)cc2C1	.	?	.	79µM
COc1ccc(C(=O)Nc2ncc(-c3cccc(N(C)C)c3)c3c2OCC3)cc1	?	?	?	100µM
Cc1cccc(N(C)C(=O)Cn2cccc2-c2nc(-c3ccccc3)no2)c1	.	?	?	70.8µM
COCCOCc1nc(C2CCCN2C(=O)NCc2ccc(OC)cc2)no1 (stereo unspecified)	/	.	/	.
CCn1cc(S(=O)(=O)N2CCCC2Cc2noc(-c3ccccc3)n2)cn1 (stereo unspecified)	/	?	/	45µM
